The values that follow come from PubChem BioAssay (Tox21).

Results filed as inconclusive are left out. Entries that show only a call come without a potency. Unmarked numbers belong to inactive results. The source made the active and inactive calls. Calls come from the whole dose curve; as a rule, active = well fitted cell-killing curve with a large enough effect in the repeat runs; inconclusive = weak or mixed curves, or effect the other way; inactive = no such curve, though single readings can be large or run the other way.
Potency is the fitted concentration of half-maximal effect.

The test in a line: qHTS assay to identify small molecule antagonists of the vitamin D receptor (VDR) signaling pathway - cell viability counter screen (AID 743225). Note: nearly all actives have a fitted effect of over 50% in size. Conditions: VDR-bla HEK293T viability, CellTiter-Glo luminescence, 16 h; series mostly up to 61 µM. An excerpt:
U.S. Tox21 Program National Center for Advancing Translational Sciences [NCATS] NIH Chemical Genomics Center [NCGC] U.S. Environmental Protection Agency [EPA] National Institutes of Environmental Health Sciences [NIEHS] National Toxicology Program [NTP] U.S. Food and Drug Administration [FDA] Tox21 Assay Overview: The vitamin D receptor (VDR), a member of nuclear hormone receptor superfamily, plays a critical role in calcium homeostasis and bone metabolism. It is also involved in cell differentiation and growth, and thrombogenicity. To identify the compounds that inhibit VDR signaling, the VDR-UAS-bla HEK 293T cell line (Invitrogen, Carlsbad, CA, USA) containing a beta-lactamase reporter gene under the control of an upstream activator sequence (UAS) was used to screen the Tox21 10K compound library. The cytotoxicity of the Tox21 compound library against the VDR-bla cell line was tested in parallel by measuring the cell viability using CellTiter-Glo assay (Promega, Madison, WI) in the same wells.
Tox21 Assay Protocol Summary: VDR-bla cells were dispensed at 2,000 cells/5 uL of assay medium per well into black wall/clear-bottom 1536-well plates using a Multidrop Combi (Thermo Fisher Scientific, Waltham, MA) dispenser. After the assay plates were incubated at a 37C and 5% CO2 for 4 h, 23 nL of compounds dissolved in DMSO, positive controls or DMSO only was transferred to the assay plate by a Pintool station (Kalypsys, San Diego, CA), followed by addition of 1 uL of 1-alpha, 25-Dihydroxy Vitamin D3 (3 nM, final concentration in the wells) using a Bioraptr Flying Reagent Dispenser (FRD) workstation (Beckman Coulter, Indianapolis, IN). The plates were incubated at 37C and 5% CO2 for 16 h, and then 1 uL of LiveBLAzerTM B/G FRET substrate was added using a Bioraptr FRD. The plates were incubated at room temperature for 2 h and fluorescence intensity was measured by an Envision plate reader (PerkinElmer, Shelton, CT). For cell viability readout that measures cytotoxicity, 3 ul/well of CellTiter-Glo reagent was added into the assay plates using a Bioraptr FRD. After 30 min incubation at room temperature, the luminescence intensity in the plates was measured using a ViewLux plate reader (PerkinElmer).
In general terms: Quantitative high-throughput screening tests each substance at several concentrations.
Consider `COC(=O)c1cncn1C(C)c1ccccc1` (stereo not given), for which the Potency entry is “inactive”.

With `Cc1ccc(-c2c(Cl)nc(C#N)n2S(=O)(=O)N(C)C)cc1`, the Potency result was “inactive”. On to `C=CC(=O)OCC(C)O` (stereo not given), for which the Potency entry is “inactive”. `COc1nn(C(=O)NS(=O)(=O)c2ccccc2OC(F)(F)F)c(=O)n1C`: the Potency result is “inactive”. On the same count and under the same terms, then `COCC(C)N(C(=O)CCl)c1c(C)csc1C` (stereo not given), with “inactive”; and `N#C/C(N)=C(/N)C#N`, with “inactive”. As to `CCOP(=S)(OCC)SCSCC`, the Potency entry is “inactive”. For the molecule `N#CCC#N`, the Potency result was “inactive”.

In the case of `CC(=O)c1cc2c(cc1C)C(C)(C)C(C)CC2(C)C` (stereo not given), the Potency entry was “inactive”. On to `O=C(O)COc1ccc(Cl)cc1`, for which the Potency result was “inactive”. `CN1C(=O)NC(=O)C(C)(C2=CCCCC2)C1=O` (stereo not given): the Potency entry was “inactive”. Still for that read-out and setting: for `C#CCOC(C(=O)OCCN(C)C)(c1ccccc1)c1ccccc1` the value was “inactive”.

In the case of `CCOP(=S)(OCC)Oc1cc(Cl)c(Br)cc1Cl`, the Potency entry was “inactive”. With `CC(C)N(CCC(C(N)=O)(c1ccccc1)c1ccccn1)C(C)C` (stereo not given), the Potency entry was “inactive”. Still for that read-out and setting: for `CO[C@@H]1[C@H](OC(=O)NC(=O)CCl)CC[C@]2(CO2)[C@H]1[C@@]1(C)O[C@@H]1CC=C(C)C` the value was “inactive”; for `CC/C(=N\OC/C=C/Cl)C1=C(O)CC(C2CCOCC2)CC1=O` (stereo not given), “inactive”. Same read-out and setting: for `ClC=C(Cl)Cl` the value was “inactive”; for `CCCC(Cn1cncn1)c1ccc(Cl)cc1Cl` (stereo not given), “inactive”.

Turning to `Clc1ccc(C2(Cn3cncn3)CC(Br)CO2)c(Cl)c1` (stereo not given), the Potency entry is “inactive”. Same read-out and setting: for `CCOP(=O)(OCC)SCCSCC` the value was “inactive”. Take `C=C(C#N)CCC#N`: the Potency entry is “inactive”. Same read-out and setting: for `O=C(O)C(F)(F)C(F)(F)C(F)(F)C(F)(F)C(F)(F)C(F)(F)C(F)(F)C(F)(F)C(F)(F)F` the value was “inactive”; for `Clc1ccc(C(OCCN2CCCCC2)c2ccccc2)cc1` (stereo not given), “inactive”; for `C[C@]12CC[C@H]3[C@@H](CCC4=CC(=O)CC[C@@H]43)[C@@H]1CC[C@@H]2OC(=O)CCC1CCCCC1`, “inactive”.

For the molecule `Clc1cccc(SC2CCNCC2)n1`, the Potency entry was “inactive”. The same measure, in the same setting: then `CC(=O)C(C)(C)C`, with “inactive”.

Regarding `O=C(O)CC(Cl)C(=O)O` (stereo not given), the Potency entry is “inactive”. With `C=CC(=O)OCC(C)C`, the Potency entry is “inactive”. The same measure, in the same setting: then `C/C=C/C=O`, with “inactive”; and `O=C1c2ccccc2C(=O)C1C(=O)C(c1ccccc1)c1ccccc1`, with “inactive”. Turning to `NCC(CC(=O)O)c1ccc(Cl)cc1` (stereo not given), the viability change, negative = cytotoxic was 6.5% [at 0.628 µM]. For the molecule `O=C(O)C1(c2ccc3c(c2)OC[C@H](Cc2ccc(-c4ccccc4)cc2)[C@H]3O)CCCC1`, the Potency was 49 µM (active). Still for that read-out and setting: then `CCCCOC(=O)c1ccccc1C(=O)OCc1ccccc1`, with “inactive”; and `CCCCC(CC)COP(=O)(Oc1ccccc1)Oc1ccccc1` (stereo not given), with “inactive”.

Consider `COP(=S)(OC)Oc1ccc([N+](=O)[O-])cc1Cl`, for which the Potency result is “inactive”. Consider `IC(I)=C(I)I`, for which the Potency is 17.4 µM (active).

Take `[O-][Cl+]O`: the Potency entry is “inactive”. Same read-out and setting: then `Cc1cc(=O)[nH]o1`, with “inactive”. On the same count and under the same terms, then `Sc1ccccc1Cl`, with “inactive”; and `CCCCN=C=O`, with “inactive”.
